40 compounds from PubChem BioAssay (Tox21) can be followed below.

Records with an inconclusive call do not appear. A number with no mark means an inactive call. Active and inactive are the calls of the source. The call rests on the fitted dose curve.
On the % scale 0 is the no-effect control and ±100 the full control effect; potency means the concentration at half of the fitted maximal effect.

A short description of the test: qHTS assay to identify small molecule agonists of the progesterone receptor (PR) signaling pathway - cell viability counter screen (AID 1346799). Further: nearly all actives have a fitted effect of over 45% in size. As to conditions: PR-UAS-bla HEK293T viability, CellTiter-Glo luminescence, 16 h; series mostly up to 92.4 µM; activity change, negative = cytotoxicity: at the top concentration. The source says:
National Center for Advancing Translational Sciences [NCATS]
NIH Chemical Genomics Center [NCGC]
U.S. Environmental Protection Agency [EPA]
National Institutes of Environmental Health Sciences [NIEHS]
National Toxicology Program [NTP]
U.S. Food and Drug Administration [FDA]
Progesterone receptor (PR), a nuclear hormone receptor, plays an important role in development, metabolic homeostasis and reproduction. It is activated by the steroid hormone progesterone. Endocrine disrupting chemicals (EDCs) and their interactions with steroid hormone receptors like PR causes disruption of normal endocrine function. To identify the compounds that stimulate PR signaling, a PR-UAS-bla GripTite cell line i.e. PR-UAS-bla HEK293T (Invitrogen, Carlsbad, CA, USA) containing a beta-lactamase reporter gene under the control of an UAS response element was used to screen Tox21 10K compound library. The cytotoxicity of the Tox21 compound library against the PR-bla cell line was tested in parallel by measuring the cell viability using CellTiter-Glo assay in the same wells.
Tox21 Assay Protocol Summary:
PR-UAS-bla HEK293T cells were dispensed at 3,000 cells/5 uL of assay medium containing 2% charcoal stripped FBS per well into black wall/clear-bottom 1536-well plates using a Multidrop Combi (ThermoFisher Scientific, Waltham, MA) dispenser. After the assay plates were incubated at a 37C and 5% CO2 for 6 hr, 23 nL of compounds dissolved in DMSO, positive controls or DMSO only was transferred to the assay plate by a Pintool station (Kalypsys, San Diego, CA). The plates were incubated at 37C and 5% CO2 for 16 hr. Then 1 uL of LiveBLAzer B/G FRET substrate was added using a Flying Reagent Dispenser (FRD, Aurora Discovery, San Diego, CA), the plates were incubated at room temperature for 2 hours, and fluorescence intensity was measured by an Envision plate reader (PerkinElmer, Shelton, CT). For cell viability readout that measures cytotoxicity, 4 uL/well of CellTiter-Glo reagent was added into the assay plates using a FRD. After 30 min incubation at room temperature, the luminescence intensity in the plates was measured using a ViewLux (PerkinElmer) plate reader.
As for `CCN(Cc1cccc(S(=O)(=O)O)c1)c1ccc(C(=C2C=CC(=[N+](CC)Cc3cccc(S(=O)(=O)O)c3)C=C2)c2ccccc2S(=O)(=O)[O-])cc1`, the Potency was 13.7 µM (active).

Turning to `O=NN(CCCl)C(=O)NCCCl`, the “activity change, negative = cytotoxicity” value was -8.41% [at 42.5 µM].

For `CC(C)c1ccc(C#N)cc1`, the “activity change, negative = cytotoxicity” value was -7.39%.

As to `Nc1ccc(F)cc1`, the “activity change, negative = cytotoxicity” value is 0%.

Turning to `CC[C@H]1OC(=O)[C@H](C)[C@@H](O[C@H]2C[C@@](C)(OC)[C@@H](O)[C@H](C)O2)[C@H](C)[C@@H](O[C@@H]2O[C@H](C)C[C@H](N(C)C)[C@H]2O)[C@](C)(O)C[C@@H](C)C(=O)[C@H](C)[C@@H](O)[C@]1(C)O`, the “activity change, negative = cytotoxicity” value is -6.04% [at 42.5 µM].

As to `Cc1ccc2nc(N)[nH]c(=O)c2c1Sc1ccncc1`, the “activity change, negative = cytotoxicity” value was 11.3% [at 42.5 µM].

For the compound `CC(CCc1ccc(O)cc1)NCCc1ccc(O)c(O)c1` (stereo not given), the “activity change, negative = cytotoxicity” value is -0.01% [at 42.5 µM].

Regarding `COC(OC)OC`, the “activity change, negative = cytotoxicity” value was 0.0486%.

Turning to `CCO[Si](C)(CCCOCC1CO1)OCC` (stereo not given), the “activity change, negative = cytotoxicity” value is 5%.

As to `O=C(O)c1cccc(Oc2ccccc2)c1`, the “activity change, negative = cytotoxicity” value was 0.588%.

Regarding `CCC(CO)(CO)[N+](=O)[O-]`, the “activity change, negative = cytotoxicity” value is -1.39%.

With `O=C(O)c1cc(Cl)cc(Cl)c1O`, the “activity change, negative = cytotoxicity” value was -27.9%.

Consider `O=C(NC(Cc1cc(=O)[nH]c2ccccc12)C(=O)O)c1ccc(Cl)cc1` (stereo not given), for which the “activity change, negative = cytotoxicity” value was -7.18% [at 42.5 µM].

`C=C(C)C(=O)OCCC(F)(F)C(F)(F)C(F)(F)C(F)(F)C(F)(F)C(F)(F)F`: the “activity change, negative = cytotoxicity” value is 5.24%.

As for `O=C1NC(=O)c2cccc3cccc1c23`, the “activity change, negative = cytotoxicity” value was 9.38%.

`CC(C)c1ccc(C(=O)N=C(N)N)cc1S(C)(=O)=O`: the “activity change, negative = cytotoxicity” value is -3.07% [at 42.5 µM].

On to `CCOC(=O)Oc1ccc(CCNC(=O)[C@H](CCSC)NC(C)=O)cc1OC(=O)OCC`, for which the “activity change, negative = cytotoxicity” value was 9.29% [at 42.5 µM].

`CCCCCCCCCCCCCCN(C)C`: the activity change, negative = cytotoxicity is 0% [at 19 µM].

In the case of `CC(=O)OCCC1CCCCC1`, the “activity change, negative = cytotoxicity” value was 2.97%.

Consider `CC(O)Cn1cnc2c1c(=O)n(C)c(=O)n2C` (stereo not given), for which the “activity change, negative = cytotoxicity” value was -0.923% [at 42.5 µM].

For `CC(C)(C(=O)c1cccnc1)c1cccnc1`, the “activity change, negative = cytotoxicity” value was 9.2% [at 42.5 µM].

For `CNS(=O)(=O)c1cc(C(=O)N2CCC(CCN3C4CCC3CC(n3c(C)nc5ccccc53)C4)(c3cccc(F)c3)CC2)c(Cl)cc1F` (stereo not given), the Potency is 5.45 µM (active).

On to `CC(C)N(C)C`, for which the “activity change, negative = cytotoxicity” value is 26.7%.

Turning to `COC(CC(C)CCCC(C)(C)O)OC` (stereo not given), the “activity change, negative = cytotoxicity” value is 19.2%.

`CCNc1nc(N)nc(Cl)n1`: the “activity change, negative = cytotoxicity” value was 4.83%.

Regarding `CC[C@@H](CO)NCCN[C@@H](CC)CO`, the “activity change, negative = cytotoxicity” value is 1.92% [at 42.5 µM].

As for `COC1CCC=CO1` (stereo not given), the “activity change, negative = cytotoxicity” value was 4.4%.

As to `COc1cc(NS(=O)(=O)c2ccc(N)cc2)nc(C)n1`, the “activity change, negative = cytotoxicity” value was 5.72% [at 42.5 µM].

As for `Cc1cn([C@H]2C[C@H](F)[C@@H](CO)O2)c(=O)[nH]c1=O`, the “activity change, negative = cytotoxicity” value was 6.12% [at 42.5 µM].

`C1CCCCC1`: the “activity change, negative = cytotoxicity” value was -4.61%.

For `CCCc1nc2c(C)cc(-c3nc4ccccc4n3C)cc2n1Cc1ccc(-c2ccccc2C(=O)O)cc1`, the “activity change, negative = cytotoxicity” value was 18.2% [at 42.5 µM].

Take `c1ccc2sc(SSc3nc4ccccc4s3)nc2c1`: the activity change, negative = cytotoxicity is 5.24% [at 19 µM].

As for `COC(C)(C)OC`, the “activity change, negative = cytotoxicity” value is -7.63%.

Turning to `Cc1oc(=O)oc1COC(=O)[C@@H]1N2C(=O)[C@@H](NC(=O)[C@H](N)c3ccccc3)[C@H]2SC1(C)C`, the “activity change, negative = cytotoxicity” value was 6.23% [at 42.5 µM].

Regarding `CCCCCC`, the “activity change, negative = cytotoxicity” value was -14.4%.

In the case of `C=Cc1ccc(OC(C)=O)cc1`, the “activity change, negative = cytotoxicity” value was -7.8%.

`O=C(/C=C/c1ccc([N+](=O)[O-])cc1)c1ccccc1`: the “activity change, negative = cytotoxicity” value is 27.4%.

For the compound `Cc1cc(CCCOc2c(C)cc(-c3noc(C(F)(F)F)n3)cc2C)on1`, the “activity change, negative = cytotoxicity” value was 13.8% [at 42.5 µM].

Regarding `CC(=O)OCC(=O)[C@@]1(OC(C)=O)[C@@H](C)C[C@H]2[C@@H]3C[C@H](F)C4=CC(=O)C=C[C@]4(C)[C@@]3(F)[C@@H](O)C[C@@]21C`, the “activity change, negative = cytotoxicity” value is 0.182% [at 42.5 µM].

With `NC(=O)c1ccccc1[N+](=O)[O-]`, the “activity change, negative = cytotoxicity” value is 20.1%.
